Test results reported in PubChem BioAssay (Tox21).
“And” between values parts separate entries of the source, which are not always exact repeats. Equal values may be shown once. Inconclusive results are not listed. Where a call stands in place of a potency, no number is given. The source made the active and inactive calls. Unless noted, the call rests on the fitted dose curve.

What was measured:
[1] = Nuclear factor erythroid 2-related factor 2/antioxidant responsive element (Nrf2/ARE) small molecule agonists: qHTS cell viability counter screen in human keratinocytes (AID 1919968; active means well fitted curve in the direction sought with a large enough effect in the repeat runs; an effect the other way counts as inactive or inconclusive; further: nearly all actives have a fitted effect of over 55% in size; further: potency means the concentration at half of the fitted maximal effect); settings: KeratinoSens HaCaT ARE cells viability, CellTiter-Fluor, 24 h; series mostly up to 92.4 µM
In short: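 In human HaCaT keratinocytes stably expressing an ARE-driven luciferase, compound exposure lasted 23 h at 37 C under 5% CO2. Viable cells are quantified with a protease-based fluorogenic reagent (CellTiter-Fluor) read 1 h after addition.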

[2] = Nuclear factor erythroid 2-related factor 2/antioxidant responsive element (Nrf2/ARE) small molecule agonists: luciferase reporter gene qHTS assay in human keratinocytes (AID 1919969); settings: KeratinoSens HaCaT ARE-luciferase, luminescence, 24 h; series mostly up to 92.4 µM; further: nearly all actives have a fitted effect of over 35% in size
[3] = molecular target: Gonadotropin-releasing hormone receptor (Homo sapiens) (UniProt P30968); assay: Human gonadotropin-releasing hormone receptor (GnRHR) small molecule agonists, calcium flux assay in GnRHR-HEK293 cells (AID 1920063); settings: calcium flux fluorescence, agonist mode; series mostly up to 57.6 µM; further: nearly all actives have a fitted effect of over 35% in size; further: potency means the concentration at half of the fitted maximal effect
In short: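 Intracellular calcium rise is the read-out: engineered human GnRHR HEK293 cells, dye-loaded, are exposed to DMSO-dissolved compounds and fluorescence at Ex/Em 480/540 is tracked for 3 min.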

[4] = molecular target: KiSS-1 receptor (Homo sapiens) (UniProt Q969F8); assay: Human kisspeptin (KISS1R) small molecule agonists, calcium flux assay in KISS1R-HEK293 cells (AID 1920064; active means well fitted curve in the direction sought with a large enough effect in the repeat runs; an effect the other way counts as inactive or inconclusive; further: potency means the concentration at half of the fitted maximal effect); settings: KISS1R-HEK293, calcium flux fluorescence, agonist; series mostly up to 76.8 µM
In short: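 Concentration-response testing used 15 concentrations in triplicate on human KISS1R-expressing HEK293 cells. Calcium-dependent fluorescence (Ex/Em 480/540) was followed kinetically for 3 min after compound transfer.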

[5] = G protein-coupled receptor (GPCR) small molecule agonists, calcium flux assay: HEK293 wild type cell line counter screen (AID 1920065); settings: HEK293 WT calcium flux, fluorescence, agonist mode; series mostly up to 57.6 µM; further: potency means the concentration at half of the fitted maximal effect
In short: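 Fluorescence intensity signals activation. After overnight (18 h) culture and a 1 h calcium dye load at 37 C, compounds are added by pin tool and the plate read at 480/540 nm for 3 min in 1 s steps.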

[6] = p53 small molecule agonists, cell-based qHTS assay with human liver microsomes: qHTS cell viability counter screen (AID 1963579); settings: p53RE-bla HCT-116 viability, ATP luminescence, 16 h, HLM; series mostly up to 66 µM; further: nearly all actives have a fitted effect of over 45% in size
In short: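 Metabolic activation used human liver microsomes and NADPH, both 0.5 mg/mL final, over 16 hours at 37 C on p53RE-bla cells (4,000/well). Cytotoxicity measured by CellTiter-Glo luminescence, 30 min at room temperature.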

[7] = p53 small molecule agonists, cell-based qHTS assay: qHTS cell viability counter screen (AID 1963581); settings: p53RE-bla HCT-116 viability, ATP luminescence, 16 h; series mostly up to 66 µM; further: nearly all actives have a fitted effect of over 45% in size
In short: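 Luminescence from CellTiter-Glo, reflecting ATP content, serves as the cytotoxicity measure; it is taken after the 2 h reporter substrate step in HCT-116 p53RE-bla cells dosed for 16 h at 37 C.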

[8] = molecular target: 5-hydroxytryptamine receptor 2A (Homo sapiens) (UniProt P28223); assay: 5-hydroxytryptamine receptor 2A (HTR2A) small molecule antagonists, cell-based qHTS assay (AID 1963586); settings: HTR2A-CHO cells, DOI-induced calcium flux, fluorescence; series mostly up to 61.5 µM; further: nearly all actives have a fitted effect of over 45% in size
In short: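 CHO cells stably expressing human HTR2A were plated for 18 h at 37 C, then loaded with calcium dye for 1 h. Compounds were preincubated 5 min at room temperature before DOI (4 nM solution) was added. Kinetic fluorescence was read for 3 min.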

[9] = molecular target: 5-hydroxytryptamine receptor 2A (Homo sapiens) (UniProt P28223); assay: 5-hydroxytryptamine receptor 2A (HTR2A) small molecule agonists, cell-based qHTS assay (AID 1963587); settings: HTR2A-CHO cells, calcium flux fluorescence, agonist mode; series mostly up to 76.8 µM; further: nearly all actives have a fitted effect of over 30% in size
In short: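 HTR2A-CHO cells, plated 18 h at 37 C/5% CO2, dye-loaded 1 h at 37 C; compounds in DMSO added by pin tool (agonist mode). Intracellular calcium flux read as kinetic fluorescence on FDSS over 2 min at 1 s intervals.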

[10] = molecular target: Muscarinic acetylcholine receptor M1 (Homo sapiens) (UniProt P11229); assay: Cholinergic receptor muscarinic 1 (CHRM1) small molecule antagonists, cell-based qHTS assay (AID 1963588); settings: CHRM1-CHO antagonist mode, calcium flux fluorescence; series mostly up to 61.5 µM; further: nearly all actives have a fitted effect of over 40% in size
In short: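 Compounds were tested at 15 concentrations in three independent runs. Dye-loaded CHRM1-CHO cells were exposed 5 min at room temperature before stimulation by acetylcholine added at 50nM. Intracellular calcium was read kinetically on FDSS for 3 min.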

[11] = molecular target: Muscarinic acetylcholine receptor M1 (Homo sapiens) (UniProt P11229); assay: Cholinergic receptor muscarinic 1 (CHRM1) small molecule agonists, cell-based qHTS assay (AID 1963589); settings: CHRM1-CHO cells, agonist mode, calcium flux fluorescence; series mostly up to 76.8 µM; further: nearly all actives have a fitted effect of over 35% in size
In short: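 Fluorescent calcium dye reports M1 activation in stably transfected CHO cells. Compounds, 15 concentrations, added after 1 h dye loading at 37 C; kinetic reading at 1 sec intervals.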

[12] = cAMP Responsive Elements (CRE) small molecule agonists, cell-based qHTS assay (AID 1963590); settings: CRE-bla HEK293T, beta-lactamase FRET ratio, 3 h; series mostly up to 92.4 µM
In short: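 Compound exposure lasted 3 h at 37 C/5% CO2 in CRE-bla HEK 293T cells grown in assay medium with 10% dialyzed FBS and 25 mM HEPES. Reporter signal came from LiveBLAzer B/G FRET substrate, 2 h, room temperature.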

[13] = cAMP Responsive Elements (CRE) small molecule antagonists, cell-based qHTS assay (AID 1963591; active means well fitted inhibition curve with a large enough effect in the signal ratio in the repeat runs, not every such curve was filed as active; the % refers to the signal ratio); settings: CRE-bla HEK293T, beta-lactamase FRET ratio; series mostly up to 92.4 µM
In short: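 Stimulation used NKH477 at a final 0.25 uM for 3 h in compound-treated CRE-bla HEK293T cells, seeded 18 h beforehand. Reporter activity was measured with LiveBLAzer B/G FRET substrate after 2 h at room temperature.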

[14] = molecular target: Beta-2 adrenergic receptor (Homo sapiens) (UniProt P07550); assay: Adrenergic beta2 receptor (ADRB2) small molecule antagonists, cell-based qHTS assay (AID 1963592); settings: CHO-ADRB2 cells, isoproterenol-stimulated cAMP HTRF ratio, 0.5 h; series mostly up to 92.4 µM; further: nearly all actives have a fitted effect of over 50% in size
In short: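 Assay format: CHO-ADRB2 cells, 18-20hr seeding at 37C/5% CO2, then compound plus 1nM isoproterenol agonist mix for 0.5hr RT. Homogeneous time-resolved fluorescence cAMP detection after 1hr, expressed as 665/615 nm ratio.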

[15] = molecular target: Beta-2 adrenergic receptor (Homo sapiens) (UniProt P07550); assay: Adrenergic beta2 receptor (ADRB2) small molecule agonists, cell-based qHTS assay (AID 1963593); settings: CHO-ADRB2 cells, cAMP HTRF, 30 min; series mostly up to 92.4 µM;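 further: CHO cells stably overexpressing human ADRB2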
In short: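 CHO cells stably over-expressing ADRB2 were plated overnight at 37C, then dosed with compounds plus a stimulation mix containing 100uM IBMX and 25uM Ro-20-1724 for 0.5hr at room temperature. cAMP was measured by HTRF competition, 1hr.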

[16] = molecular target: D(2) dopamine receptor (Homo sapiens) (UniProt P14416); assay: Dopamine D2 receptor (DRD2) small molecule agonists, cell-based qHTS assay (AID 1963594); settings: HEK293-DRD2 cAMP HTRF, agonist mode, 30 min; series mostly up to 92.4 µM; further: nearly all actives have a fitted effect of over 35% in size
In short: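 HEK293 cells stably expressing DRD2 were cultured 24 h at 37 C, then given Ro20-1724 (0.1 mM final) and compounds for 10 min at room temperature. NKH477 (200nM) was then added for 30 min. cAMP was read by HTRF.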

[17] = molecular target: D(2) dopamine receptor (Homo sapiens) (UniProt P14416); assay: Dopamine D2 receptor (DRD2) small molecule antagonists, cell-based qHTS assay (AID 1963595; active means well fitted inhibition curve with a large enough effect in the signal ratio in the repeat runs, with a control signal flat; the % refers to the signal ratio; further: potency means the concentration at half of the fitted maximal effect); settings: HEK293-DRD2 cAMP HTRF antagonist mode; series mostly up to 92.4 µM
In short: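 In this cell-based antagonist screen, compounds act for 10 min at room temperature before a 30 min challenge with 12 nM quinpirole and 200 nM NKH477. cAMP is quantified by HTRF competition in DRD2-HEK293 cells containing 0.1 mM Ro20-1724.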

[18] = p53 small molecule agonists, cell-based qHTS assay (AID 1963582; active means well fitted activation curve with a large enough effect in the signal ratio in the repeat runs, not every such curve was filed as active; the % refers to the signal ratio); settings: HCT-116 p53RE-bla reporter, beta-lactamase FRET ratio, 16 h; series mostly up to 66 µM
In short: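 After plating, p53RE-bla cells sat 5 h in the incubator; compounds or DMSO vehicle were pinned in; a 16 h incubation at 37 C followed; FRET substrate was added and, 2 h later at RT, fluorescence was measured.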

[19] = p53 small molecule agonists, cell-based qHTS assay with rat liver microsomes (AID 1963578); settings: HCT-116 p53RE-bla, beta-lactamase ratio, 16 h; series mostly up to 66 µM
In short: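 Metabolic activation by rat liver microsomes and NADPH, each 0.5 mg/mL final, added right after compounds to p53RE-bla reporter cells (4,000/well, plated 5 h earlier). 16 h at 37 C, then LiveBLAzer substrate for 2 h at room temperature in the dark; fluorescence read-out.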

[20] = p53 small molecule agonists, cell-based qHTS assay with rat liver microsomes: qHTS cell viability counter screen (AID 1963580); settings: p53RE-bla HCT-116 + rat microsomes, ATP viability, 16 h; series mostly up to 66 µM; further: nearly all actives have a fitted effect of over 45% in size
In short: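 Luminescent ATP readout (CellTiter-Glo, 30 min at room temperature) reports viability of p53RE-bla HCT-116 cells after 16 h at 37 C with test compounds under metabolic activation by rat liver microsomes and NADPH at 0.5 mg/mL final each.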

Sequence of Gonadotropin-releasing hormone receptor (Homo sapiens) (P30968 whole entry, looked up): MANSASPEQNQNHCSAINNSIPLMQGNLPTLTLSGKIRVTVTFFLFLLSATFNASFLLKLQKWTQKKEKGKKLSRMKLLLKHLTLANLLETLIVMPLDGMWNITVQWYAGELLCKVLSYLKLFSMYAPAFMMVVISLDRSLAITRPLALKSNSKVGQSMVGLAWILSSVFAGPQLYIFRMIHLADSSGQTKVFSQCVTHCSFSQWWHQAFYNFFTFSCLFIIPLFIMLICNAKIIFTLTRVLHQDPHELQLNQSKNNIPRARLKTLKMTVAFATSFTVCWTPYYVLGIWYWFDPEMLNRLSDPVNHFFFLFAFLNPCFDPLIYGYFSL
Sequence of KiSS-1 receptor (Homo sapiens) (Q969F8 whole entry, looked up): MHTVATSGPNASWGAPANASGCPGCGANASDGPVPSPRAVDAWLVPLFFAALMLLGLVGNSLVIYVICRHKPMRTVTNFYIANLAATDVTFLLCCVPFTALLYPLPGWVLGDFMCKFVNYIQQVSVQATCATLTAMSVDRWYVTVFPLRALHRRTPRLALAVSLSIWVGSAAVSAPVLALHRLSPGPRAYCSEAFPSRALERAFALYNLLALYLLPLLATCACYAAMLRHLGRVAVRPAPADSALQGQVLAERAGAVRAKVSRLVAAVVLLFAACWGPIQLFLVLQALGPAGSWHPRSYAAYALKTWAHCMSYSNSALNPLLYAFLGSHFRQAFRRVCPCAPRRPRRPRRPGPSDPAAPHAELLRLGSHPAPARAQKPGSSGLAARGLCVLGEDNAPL
Sequence of D(2) dopamine receptor (Homo sapiens) (P14416 whole entry, looked up): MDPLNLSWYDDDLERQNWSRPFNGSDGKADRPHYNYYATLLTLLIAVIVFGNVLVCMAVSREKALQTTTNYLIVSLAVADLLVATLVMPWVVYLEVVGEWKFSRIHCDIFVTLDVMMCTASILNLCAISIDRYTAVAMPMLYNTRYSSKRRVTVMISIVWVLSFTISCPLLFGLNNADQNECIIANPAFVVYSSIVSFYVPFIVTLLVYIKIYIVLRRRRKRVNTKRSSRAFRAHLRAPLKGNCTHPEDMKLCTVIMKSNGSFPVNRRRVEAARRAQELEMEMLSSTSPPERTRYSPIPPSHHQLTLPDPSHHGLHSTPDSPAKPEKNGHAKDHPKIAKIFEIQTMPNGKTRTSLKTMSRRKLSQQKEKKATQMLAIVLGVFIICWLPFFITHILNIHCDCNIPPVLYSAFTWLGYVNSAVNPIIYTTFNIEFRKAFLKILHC
Sequence of Beta-2 adrenergic receptor (Homo sapiens) (P07550 whole entry, looked up): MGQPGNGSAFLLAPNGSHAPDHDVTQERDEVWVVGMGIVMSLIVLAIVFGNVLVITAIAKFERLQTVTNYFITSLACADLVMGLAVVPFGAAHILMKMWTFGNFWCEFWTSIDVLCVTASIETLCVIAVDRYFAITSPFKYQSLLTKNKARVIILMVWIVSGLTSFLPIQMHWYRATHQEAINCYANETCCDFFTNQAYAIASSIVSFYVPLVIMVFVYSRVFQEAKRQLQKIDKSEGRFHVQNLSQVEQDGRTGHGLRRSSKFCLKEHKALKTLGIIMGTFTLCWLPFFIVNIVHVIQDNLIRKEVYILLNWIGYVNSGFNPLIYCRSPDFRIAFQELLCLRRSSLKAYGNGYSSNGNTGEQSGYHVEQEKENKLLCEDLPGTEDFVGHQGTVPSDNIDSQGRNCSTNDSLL
Sequence of Muscarinic acetylcholine receptor M1 (Homo sapiens) (P11229 whole entry, looked up): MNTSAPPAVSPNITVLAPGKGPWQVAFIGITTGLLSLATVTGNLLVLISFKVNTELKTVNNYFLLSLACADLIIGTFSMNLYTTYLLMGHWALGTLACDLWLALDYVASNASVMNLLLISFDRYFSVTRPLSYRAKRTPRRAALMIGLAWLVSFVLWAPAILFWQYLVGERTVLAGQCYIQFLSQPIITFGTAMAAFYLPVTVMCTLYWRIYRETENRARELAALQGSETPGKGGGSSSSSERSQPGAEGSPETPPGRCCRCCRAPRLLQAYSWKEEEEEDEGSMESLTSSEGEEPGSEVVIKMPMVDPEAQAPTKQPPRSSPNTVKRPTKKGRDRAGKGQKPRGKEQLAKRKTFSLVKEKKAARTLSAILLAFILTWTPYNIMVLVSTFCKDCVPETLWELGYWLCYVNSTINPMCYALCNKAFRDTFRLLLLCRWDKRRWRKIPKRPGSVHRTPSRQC
Sequence of 5-hydroxytryptamine receptor 2A (Homo sapiens) (P28223 whole entry, looked up): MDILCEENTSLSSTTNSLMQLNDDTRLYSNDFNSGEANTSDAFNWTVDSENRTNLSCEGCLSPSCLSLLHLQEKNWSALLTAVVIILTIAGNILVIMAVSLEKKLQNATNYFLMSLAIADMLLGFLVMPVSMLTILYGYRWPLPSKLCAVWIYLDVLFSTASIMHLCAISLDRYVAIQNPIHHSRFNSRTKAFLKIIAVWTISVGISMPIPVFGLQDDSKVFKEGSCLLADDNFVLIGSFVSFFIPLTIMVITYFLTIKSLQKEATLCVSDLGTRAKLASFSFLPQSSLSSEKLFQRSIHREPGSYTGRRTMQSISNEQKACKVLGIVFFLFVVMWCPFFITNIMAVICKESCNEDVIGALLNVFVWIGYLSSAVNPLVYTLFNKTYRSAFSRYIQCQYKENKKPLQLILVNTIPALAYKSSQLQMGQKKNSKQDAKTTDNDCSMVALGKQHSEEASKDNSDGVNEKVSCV

| Compound | Potency [1] | Potency [2] | Potency [3] | Potency [4] | Potency [5] | Potency [6] | Potency [7] | Potency [8] | Potency [9] | Potency [10] | Potency [11] | Potency [12] | Potency [13] | Potency [14] | Potency [15] | Potency [16] | Potency [17] | Potency [18] | Potency [19] | Potency [20] |
| --- | --- | --- | --- | --- | --- | --- | --- | --- | --- | --- | --- | --- | --- | --- | --- | --- | --- | --- | --- | --- |
| COc1ccc(COC(C)=O)cc1 | inactive | inactive | inactive | inactive | inactive | inactive | inactive | inactive | inactive | inactive | inactive | inactive | inactive | inactive | inactive | inactive | inactive |  |  |  |
| OCC1CC2CC1C1CCC(CO)C21 (stereo not given) | inactive | inactive | inactive | inactive | inactive | inactive |  | inactive | inactive | inactive | inactive |  | inactive | inactive | inactive | inactive | inactive | inactive |  |  |
| CC[C@@H]1C[C@H](N(Cc2cc(C(F)(F)F)cc(C(F)(F)F)c2)C(C)=O)c2cc(C(F)(F)F)ccc2N1C(=O)OC(C)C | inactive | inactive | inactive | inactive |  | inactive | inactive | inactive | inactive | inactive | inactive | inactive | inactive | inactive |  | inactive | inactive | inactive | inactive | inactive |
| O=C(O)/C=C/C(=O)O | inactive | inactive | inactive | inactive | inactive |  |  | inactive | inactive | inactive | inactive | inactive | inactive | inactive | inactive | inactive | inactive |  |  |  |
| CC(C(=O)O)c1cccc(C(=O)c2ccccc2)c1 (stereo not given) | inactive | inactive | inactive | inactive | inactive |  |  |  |  |  |  |  |  | inactive | inactive | inactive | inactive | inactive |  |  |
| O=C1OC2(c3ccc(O)cc3Oc3cc(O)ccc32)c2ccccc21 | 9.44 µM (active) | inactive | 389 nM (active) and 1.9 µM (active) | 550 nM (active) and 2.39 µM (active) | 1.74 µM (active) and 3.38 µM (active) | inactive | inactive |  |  |  |  |  |  | inactive |  | inactive | inactive |  |  |  |
| CCCOCCOCCOCCO | inactive | inactive | inactive | inactive |  | inactive | inactive | inactive | inactive | inactive | inactive | inactive | inactive | inactive | inactive | inactive | inactive | inactive | inactive | inactive |
| COc1ccc(OC)c(C(O)CNC(=O)CN)c1 (stereo not given) | inactive | inactive | inactive | inactive | inactive |  |  | inactive | inactive | inactive | inactive | inactive | inactive | inactive | inactive | inactive | inactive | inactive |  |  |
| CC(C)(C)NCC(O)c1ccc(O)c(CO)c1 (stereo not given) | inactive | inactive | 30.1 nM (active) | inactive | inactive |  | inactive |  |  |  |  |  |  |  |  | inactive | 962 nM (active) and 750 nM (active) |  |  |  |
| O=C(NCC1CCCCN1)c1cc(OCC(F)(F)F)ccc1OCC(F)(F)F (stereo not given) | inactive | inactive | inactive | inactive | inactive |  | inactive | inactive | inactive | inactive | inactive | inactive | inactive | inactive |  | inactive | inactive | inactive |  |  |
